The entries come from a sample that favours hits as a whole.
AMPAR-TARP mod: modulators of GluA2-stargazin AMPA receptor complexes, primary screen, cell-based, membrane potential dye. AID 1259245, 2017. 40,000 compounds, 3.5% hits. calls only at 30 µM. HEK293 GluA2+stargazin, membrane potential dye (FDSS), glutamate EC50; hits were called plate by plate, in both directions. Voltage-dependent calcium channel gamma-2 subunit (Mus musculus) + Glutamate receptor 2 …;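 active = any of four per-well response measures lying three or more SD from its plate-wide compound average, in either direction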
Target sequence (O88602 whole entry, looked up): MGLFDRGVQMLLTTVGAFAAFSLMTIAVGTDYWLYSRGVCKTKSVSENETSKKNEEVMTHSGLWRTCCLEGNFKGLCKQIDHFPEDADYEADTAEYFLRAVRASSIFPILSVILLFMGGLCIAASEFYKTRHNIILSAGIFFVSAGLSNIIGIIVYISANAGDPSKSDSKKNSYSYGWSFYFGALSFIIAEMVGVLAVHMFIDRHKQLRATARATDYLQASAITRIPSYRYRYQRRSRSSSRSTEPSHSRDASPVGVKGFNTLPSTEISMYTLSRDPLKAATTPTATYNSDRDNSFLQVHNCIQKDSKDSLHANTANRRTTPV
Target sequence (P19491 whole entry, looked up): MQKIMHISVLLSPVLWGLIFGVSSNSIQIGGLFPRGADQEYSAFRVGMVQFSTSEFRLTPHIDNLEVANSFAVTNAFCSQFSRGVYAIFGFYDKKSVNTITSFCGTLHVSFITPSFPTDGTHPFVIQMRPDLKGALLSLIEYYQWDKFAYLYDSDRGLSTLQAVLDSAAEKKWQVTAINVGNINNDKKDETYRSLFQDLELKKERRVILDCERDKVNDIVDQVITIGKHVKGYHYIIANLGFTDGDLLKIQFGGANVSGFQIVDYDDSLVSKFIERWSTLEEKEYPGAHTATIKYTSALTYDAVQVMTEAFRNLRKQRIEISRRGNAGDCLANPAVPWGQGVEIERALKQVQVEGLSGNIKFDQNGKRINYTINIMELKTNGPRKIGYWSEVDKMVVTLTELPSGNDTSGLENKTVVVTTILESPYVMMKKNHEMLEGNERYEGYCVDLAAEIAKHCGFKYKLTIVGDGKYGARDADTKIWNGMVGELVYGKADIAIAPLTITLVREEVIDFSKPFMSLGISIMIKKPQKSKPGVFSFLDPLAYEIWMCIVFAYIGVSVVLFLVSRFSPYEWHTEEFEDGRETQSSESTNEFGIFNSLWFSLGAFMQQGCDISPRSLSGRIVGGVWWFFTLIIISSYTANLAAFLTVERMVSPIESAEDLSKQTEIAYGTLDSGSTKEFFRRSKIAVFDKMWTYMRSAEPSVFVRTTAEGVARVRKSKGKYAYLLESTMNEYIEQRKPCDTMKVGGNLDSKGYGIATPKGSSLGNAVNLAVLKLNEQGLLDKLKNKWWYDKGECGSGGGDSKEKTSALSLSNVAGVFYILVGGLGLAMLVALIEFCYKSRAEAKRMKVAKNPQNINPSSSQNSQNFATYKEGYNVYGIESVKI
GIRK2 act: activators of NPY4-receptor-primed GIRK2 channels, summary, cell-based, HEK293, thallium flux | activation (% efficacy), % for hits at 37.5 µM | AID 1259324, 2017 | G protein-activated inward rectifier potassium channel 2 (Homo sapiens), P48051 | HEK293 GIRK2/NPY4 cells, thallium flux fluorescence | 34,000 tested, under 10 active;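 active = primary screen hit, no activity in plain HEK293 cells, and in GIRK2-only cells above 5% efficacy rising with concentration; inactive = the rest, including fluorescent compounds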;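 also: efficacy is normalized control-subtracted fluorescence 15 s after thallium addition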
Active calls of the source: *; i = inactive; . = no result given; + = active, no number; ! = not active in a repeat; [ ] = another dose, or the depositor's remark.

SMILES	AMPAR-TARP mod	GIRK2 act
Cn1c(=O)c2cc(C(=O)NCC(O)CO)sc2n(C)c1=O (stereo not drawn)	i	i
COc1ccc(-c2csc(-n3nc(C)cc3NC(=O)COc3ccccc3OC)n2)cc1OC	i	i
COc1cc2ccccc2cc1C(=O)Nc1nnc(-c2cc(C)n(C)n2)o1	i	i
CCOc1ccc2ccccc2c1C(=O)NCc1nc(C)no1	.	i
Cc1cc(C)c(NC(=O)C(=O)NCC(O)C2CCCCC2)c(C)c1 (stereo not drawn)	.	i
O=C1CCS(=O)(=O)N1c1ccc(S(=O)(=O)NCCc2cccs2)cc1	+	i
O=C(NCC1(c2cccs2)CC1)Nc1cccc(C(F)(F)F)c1	i	i
O=C(Cn1cnc(-c2ccccc2)cc1=O)NCCC(c1ccccc1)c1ccccc1	i	i
O=C(CC1CCCCC1)N1CCN(c2ncnc3c2nnn3-c2ccccc2)CC1	i	.
CC(=O)N1CCN(c2nnc(SCC(=O)Nc3cc(C)on3)s2)CC1	i	i
CCOCCn1cnc2cc(C)c(C)cc21	i	i
CCOc1ccc2ccccc2c1C(=O)NC1CCCC(O)C1 (stereo not drawn)	+	i
Cc1ccccc1Cn1cc(C(=O)Nc2c(C)cccc2C)ccc1=O	+	i
COc1ccc(S(=O)(=O)NCC2(c3ccccc3)CCOCC2)cc1	i	.
CC1=C(C(=O)Nc2cccc(C(F)(F)F)c2)C(c2ccc(F)cc2)C2=C(CCCC2=O)N1 (stereo not drawn)	i	.
O=C(CCc1csc(NC(=O)c2cccs2)n1)Nc1ccc(F)c(Cl)c1	i	i
CCOC(=O)C(C)Sc1ccnc2c1c(=O)n(C)c(=O)n2C (stereo not drawn)	i	i
CCOCCn1c(-n2nc(C)cc2C)nc2c1c(=O)n(Cc1cccc(C)c1)c(=O)n2C	+	i
O=S(=O)(c1cccs1)N1CCN(Cc2nnnn2-c2ccc(Cl)cc2)CC1	i	i
CN(C)C(CNS(=O)(=O)c1cc(Cl)ccc1Cl)c1cccn1C (stereo not drawn)	+	i
Cn1nc(CNC(=O)C2CC=CCC2)c2ccccc2c1=O (stereo not drawn)	i	i
CCOc1ccccc1NC(=O)Cn1cc(-c2ccccc2)c2ncn(CCOC)c(=O)c21	i	i
O=C(N1CCC(Cn2cccn2)CC1)C1(c2ccc(Cl)cc2)CCCC1	+	i
O=S(=O)(Oc1c(Cl)cc(Cl)c2cccnc12)N1CCCCCC1	i	.
COc1ccccc1NC(=O)c1nn(-c2ccc(F)cc2)cc1OCc1ccccc1	+	i
SMILES	AMPAR-TARP mod	GIRK2 act
COc1ccccc1N1CC(C)Cn2c1nc1c2c(=O)n(Cc2ccc(C)cc2)c(=O)n1C (stereo not drawn)	+	.
O=S(=O)(NCC#CCN1CCc2ccccc2C1)c1ccc(Br)s1	i	i
Cc1ccc(-n2c(C)c(C)n3c4c(=O)n(CCCO)c(=O)n(C)c4nc23)c(C)c1	i	i
CCOc1ccc(C(=O)Nc2ccc(N3CCCC3=O)cc2)cc1OCC	i	i
CCOc1ccc(-c2ccc(=O)n(CCNC(=O)C(C)Oc3ccccc3F)n2)cc1 (stereo not drawn)	i	i
CCOc1cc(O)cc2oc(-c3ccccc3)cc(=O)c12	i	.
O=C(NCc1cccs1)C(=O)Nc1cccc(N2CCCCC2=O)c1	i	i
COc1ccc(-c2cn(CC(=O)Nc3cccc(Cl)c3)nc2N2CCOCC2)cc1	.	i
O=C(COc1ccc(C(=O)c2ccccc2)cc1)NCCn1nc(-c2cccs2)ccc1=O	i	i
COc1ccc(NC(=O)c2cc3c(=O)n4cccc(C)c4nc3n2C)cc1[N+](=O)[O-]	i	i
CCCCN1CC(c2nc3ccccc3n2Cc2ccc(Cl)cc2)CC1=O (stereo not drawn)	i	.
CC(=O)c1ccc(C(=O)N(Cc2ccncc2)c2nc3ccc(Cl)cc3s2)cc1	i	i
Cc1cccc(CN(c2ccc3c(c2)OCCO3)S(=O)(=O)c2ccc3nncn3c2)c1	i	i
CCCc1c(C(=O)Nc2ccccc2F)nnn1-c1ccccc1	i	7.0%*[25 µM]
COc1cc(NC(=O)c2n[nH]nc2Nc2cccc(Cl)c2)cc(OC)c1	+	i
CN(c1ccc(F)cc1)S(=O)(=O)c1ccsc1-c1nc(-c2ccc(F)cc2)no1	i	i
CSc1ccccc1C(=O)NCc1n[nH]c(=O)c2ccccc12	i	i
CCOC(=O)C1=C(C)NC(=O)NC1c1ccc(OC)cc1 (stereo not drawn)	i	.
Cc1nn(C2CCS(=O)(=O)C2)c2nc(-c3cccs3)cc(C(=O)Nc3ccc(F)cc3)c12 (stereo not drawn)	i	i
Cc1noc(C)c1CC(=O)NCc1nn(C)c(=O)c2ccccc12	i	i
O=C(Nc1ccc2c(c1)CN(C(=O)c1ccco1)CC2)c1ccc2nsnc2c1	+	i
Cc1cc(C)cc(-n2c(C)c(C)n3c4c(=O)n(CCN5CCOCC5)c(=O)n(C)c4nc23)c1	i	.
COc1cccc(-c2cc3ccc(OC(C)=O)cc3oc2=O)c1	i	i
Cc1ccc(Nc2cc(C)nc(N3CCN(C(=O)c4ccc5c(c4)OCO5)CC3)n2)cc1	i	.
COc1ccc(-c2noc(-c3ccc(=O)n(CC(=O)Nc4cccc(C(F)(F)F)c4)c3)n2)cc1	i	i
SMILES	AMPAR-TARP mod	GIRK2 act
N=c1sc(/C=C2\C=Nc3ccccc32)c(O)n1-c1nccs1	+	.
COCCNC(=O)Cc1ccc(NS(=O)(=O)c2ccc(OC)c(C)c2)cc1	i	i
COCC(=O)Nc1cc(-c2ccco2)nn1-c1nc(C)cc(=O)[nH]1	i	i
O=C(C1CCCC1)N1CCc2ccc(NS(=O)(=O)Cc3ccccc3)cc21	+	i
CC(=O)c1ccc(C(=O)Nc2nnc(-c3cc(C)n(C)n3)o2)cc1	+	i
Cn1nnnc1SCC(=O)NCc1nn(C)c(=O)c2ccccc12	i	i
O=C(CCc1csc(NC(=O)c2ccc(Cl)cc2)n1)NCCc1ccccc1	i	i
Cn1c(=O)c2cc(C(=O)NCCc3ccc(S(N)(=O)=O)cc3)sc2n(C)c1=O	+	i
Cc1ccc(Nc2cc(C)nc(N3CCN(C(=O)COc4ncccn4)CC3)n2)cc1	+	i
COc1ccc(-n2c(C)cn3c4c(=O)n(Cc5cccc(C)c5)c(=O)n(C)c4nc23)c(OC)c1	i	.
Cc1ccc(-c2nnc(CN3CCC(Cc4ccccc4)CC3)o2)cc1	+!	i
Cc1ccc(C)c(Sc2cc(N3CCC(C(=O)NCCN4CCCC4)CC3)ncn2)c1	i	i
Cc1cccc(N(C)S(=O)(=O)c2cc(N(C)S(=O)(=O)c3ccccc3)c(C)cc2C)c1	i	.
Cc1c(Cl)cccc1NC(=O)Cn1c(=O)c(CNc2ccccc2)cc2cc3c(cc21)OCCO3	+	i
O=C(NCC(O)(c1cccs1)C1CC1)C1c2ccccc2Oc2ccccc21 (stereo not drawn)	+	i
COc1ccc(Cc2nnc(SCC(=O)Nc3ccc(OC)cc3)n2N)cc1	i	i
COc1ccc(N2CCN(CCCn3c(C)c(C)n4c5c(=O)[nH]c(=O)n(C)c5nc34)CC2)cc1	+	.

Compound activity deposited in PubChem BioAssay by several laboratories.
